Sampled rows, rich in hits. Any-hit rate of the full collection: about 4%.
TIM10 inh: growth inhibitors of isogenic TIM10 control yeast, primary screen, counter-screen for tim10-1 yeast inhibitor project, luminescence, uHTS. S. cerevisiae TIM10 strain growth, BacTiter-Glo luminescence, 24 h. 330,000 tested, 1.4% active. inhibition, % at 10 µM;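 active means inhibition of 40% or more at the single tested concentration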;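 further: wild-type TIM10 isogenic control strain grown at permissive 25 °C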
NALP3 yeast inh: NALP3 inflammasome inhibitors in reconstituted yeast, primary screen, luminescence, uHTS; 330,000 tested, 0.39% active; inhibition, % at 10 µM; Yeast reconstituted NLRP3/ASC/caspase-1, beta-gal luminescence, 24 h;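 active means inhibition of 50% or more; inactive means inhibition below 50%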;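 further: plate controls were induced DMSO wells for no effect and uninduced yeast grown without galactose for full effect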
tim23-1 inh: growth inhibitors of tim23-1 mutant yeast, primary screen, luminescence, uHTS | S. cerevisiae tim23-1 growth, BacTiter-Glo luminescence, 24 h | inhibition, % at 20 µM | 330,000 tested, 1.3% active | AID 463212, 2010;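 active means growth inhibition of the mutant yeast at or above 50%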;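 further: temperature-sensitive mutant grown at 25 °C; plate controls were DMSO-treated mutant yeast for no effect and medium wells lacking yeast for full effect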
NALP1 yeast inh: NALP1 inflammasome inhibitors in reconstituted yeast, colorimetric, S. cerevisiae, triplicate retest; S. cerevisiae NALP1/ASC/caspase-1 growth, X-gal OD620, 72 h; inhibition, % at 10 µM; 280,000 tested, 0.61% active; AID 2071, 2009; in the data active means inhibition mostly above about 24%, no sharp cut-off; inactive means mostly below about 32%
tim10-1 inh: growth inhibitors of tim10-1 mutant yeast, primary screen, luminescence, uHTS; S. cerevisiae tim10-1 ts strain growth, BacTiter-Glo, 24 h; inhibition, % at 20 µM; 330,000 tested, 2.2% active; AID 463190, 2010;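 active means inhibition of at least 40%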;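 further: mutant grown at 25 °C; 0% = DMSO wells with yeast and 100% = wells holding no yeast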
tim10-1 conf: growth inhibitors of tim10-1 mutant yeast, confirmation, single concentration, luminescence, S. cerevisiae. shares compounds with tim10-1 inh. S. cerevisiae tim10-1 ts strain growth, BacTiter-Glo, 24 h. inhibition, % at 20 µM. 7,400 tested, 56% active. AID 463213, 2010;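 active means inhibition of yeast growth at or above a set limit in either of two repeat tests at 20 µM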;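 further: tim10-1 mutant grown at permissive 25 °C to find synthetic lethal compounds; 0% = DMSO yeast wells and 100% = medium wells without yeast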
The depositor's hits bear a star; x = not tested or not shown.

SMILES | TIM10 inh | NALP3 yeast inh | tim23-1 inh | NALP1 yeast inh | tim10-1 inh | tim10-1 conf
Cc1ccc(C(=O)COC(=O)c2cccc([N+](=O)[O-])c2)s1 | 8 | 10 | 30 | x | -1 | x
CN(Cc1ccon1)Cc1cn(C)nc1-c1cccc(Cl)c1 | -5 | 9 | 6 | -4 | 15 | x
O=C(Oc1c(-c2ccccc2)c(=O)n2c3c(cccc13)CC2)c1ccco1 | 35 | -47 | 44 | -10 | 46* | 1
Cc1c(O)ccc2c3c(c(=O)oc12)CCC(C)C3 (centres undefined) | 2 | 21 | 19 | x | 22 | x
COC(=O)Sc1nc(N2CCOCC2)c2c(c1C#N)CC(C)(C)OC2 | 39 | -5 | 6 | 11 | 45* | 31*
Cc1ccc(C(=O)COC(=O)c2ccccc2NC(=O)c2ccccc2)cc1[N+](=O)[O-] | 22 | 12 | 9 | 9 | 14 | x
O=C(Nc1ccc(NC(=O)c2cccs2)cc1)c1ccc(Br)o1 | 6 | 12 | 42 | 13 | -20 | x
COc1ccccc1CNC(=S)Nc1ccc(F)cc1 | 16 | -21 | 33 | -4 | 48* | 1
N/C(=N\OC(=O)CCCc1ccccc1)c1cccc([N+](=O)[O-])c1 | 35 | -7 | 32 | 31 | 46* | 42*
Cc1nc(CN2CCN(S(=O)(=O)c3c(Cl)cc(Br)cc3Cl)CC2)cs1 | 33 | 18 | 45 | x | 49* | 44*
CCN(CC)c1ccc(NC(=O)CCCCCN2C(=O)c3ccccc3C2=O)cc1 | 33 | 10 | 43 | -8 | 46* | 42*
Cc1nc2c(Br)c(C)nn2c2c1CCC2 | 2 | -4 | 6 | 14 | 48* | 30
Cc1ccc(Cl)cc1N1CCN(C(=O)C2(S(=O)(=O)c3ccc(Cl)cc3)CC2)CC1 | 30 | 9 | 27 | 14 | 40* | 27
Cc1ccc2c(c1)c1c(n2CC(O)Cn2nc(C)c(Br)c2C)CCCC1 (centres undefined) | 7 | -4 | 23 | 6 | 43* | 11
CSc1ncccc1C(=O)OCC(=O)N(CC(C)C)c1c(N)n(Cc2ccccc2)c(=O)[nH]c1=O | 11 | 24 | 0 | 14 | -5 | x
CCCc1[nH]n(-c2nc3ccccc3s2)c(=O)c1C=NCCCOC | 20 | 3 | 6 | -18 | 7 | x
COc1cc(Cl)c(C)cc1NC(=S)NN | 32 | 3 | 44 | -6 | 41* | 27
CCOc1ccc(C(C)=O)cc1N1C(=O)C2C3C=CC(O3)C2C1=O (centres undefined) | -4 | 5 | -6 | 1 | 55* | 23
Cc1ccc(OC(C)C(=O)Nc2ncc(Cl)cc2Cl)c([N+](=O)[O-])n1 (centres undefined) | -23 | 11 | 25 | x | -43 | x
O=C(CC1C(=O)NCCN1Cc1c(F)cccc1Cl)NC1CCCC1 (centres undefined) | -14 | 22 | -5 | 9 | -15 | x
CC/C(=N\NC(=S)Nc1cc(C)ccc1C)c1ccc(OC(F)F)cc1 | 31 | 26 | 49 | 6 | 58* | 36*
CCN(CC)CCNCc1cc(Cl)c(OCC(=O)Nc2ccccc2)c(OC)c1 | -15 | 5 | -1 | 15 | -9 | x
COc1ccc(CCNC(=O)CCn2c(=O)c3cccn3c3cccnc32)cc1OC | -3 | 3 | 13 | 0 | 24 | x
CCCn1nc(NC(=O)c2cccs2)c2cc3cc(C)ccc3nc21 | 15 | 25 | 43 | x | 41* | 31*
O=c1oc2ccccc2cc1-c1nc(-c2ccccc2)no1 | 6 | 49 | -8 | 2 | -1 | x
SMILES | TIM10 inh | NALP3 yeast inh | tim23-1 inh | NALP1 yeast inh | tim10-1 inh | tim10-1 conf
Cc1cccc(NC(=O)/C(C#N)=C\c2ccc(C(=O)O)cc2)c1 | 2 | 4 | 0 | -4 | 0 | x
CC(=O)OC(C(=O)NCc1ccco1)c1ccncc1 (centres undefined) | 4 | 4 | 16 | -6 | 16 | x
COc1cc(/C=C/c2nc(-c3ccccc3O)n[nH]2)cc(OC)c1OC | 38 | -12 | 45 | 16 | 40* | 28
CCOc1ccc(CCNC(=O)C(C)N2C(=O)CC(C)(C)Sc3ccccc32)cc1 (centres undefined) | 12 | -5 | 39 | -6 | 42* | 25
CCN(CC)C(=O)c1sc2nc(-c3cccs3)cc(-c3ccc(Cl)cc3)c2c1N | 38 | 14 | 34 | 12 | 58* | 38*
CCn1nccc1C(=O)Nc1ccc(C(=O)OC(C)C)cc1 | 10 | 43 | 24 | 12 | 26 | x
Cc1c(C(=O)Nc2cccnc2Cl)oc2ccccc12 | -1 | 15 | -7 | 16 | 2 | x
CCCc1cc(C(=O)Cc2ccc(C(=O)OCC)o2)c(O)cc1O | 14 | 13 | 16 | 6 | 45* | 15
O=C(Nc1ccc(C(=O)N2CCN(c3ccccn3)CC2)cc1)c1ccc(Br)o1 | 29 | 22 | 36 | x | 46* | 24
CCOc1c(C=C(C#N)C#N)c2ccccc2n1CC | 7 | 19 | 41 | 18 | 42* | 27
CCC(C)C(=O)N1c2ccccc2C(=C2SC(C(=O)OC)=C(C(=O)OC)S2)C(=S)C1(C)C (centres undefined) | 27 | 36 | 32 | 50 | 44* | 29
Cn1c(N)c(C(=O)COC(=O)CCCOc2ccc(Cl)cc2Cl)c(=O)n(C)c1=O | 20 | 14 | 20 | 7 | 42* | 41*
Cc1ccc(CC(=O)NC2CCCc3ccccc32)cc1C (centres undefined) | 7 | 24 | 15 | 6 | -18 | x
C=CCN1C(=O)c2ccc(C(=O)NCCc3ccc(F)cc3)cc2C1=O | 3 | 4 | 14 | 0 | 6 | x
Cc1cccc(-c2onc3ccc(C(=O)/C=C/N(C)C)cc23)c1 | 12 | 27 | 27 | 16 | 48* | 28
CC(C)(C)c1ccc(C(=O)c2cn[nH]c2-c2ccccc2O)cc1 | 24 | 35 | 50 | 2 | 45* | 35*
CCCCn1cnc2c(c(-c3ccccc3)c(-c3ccccc3)n2Cc2ccco2)c1=N | -6 | 20 | 46 | 23 | -2 | x
CC1(C)NC(=O)N(CCCC(=O)Nc2ccc(C(F)(F)F)cc2)C1=O | 3 | 17 | -4 | x | -9 | x
Cc1ccccc1C(=O)Nc1sc(C)c(C)c1C(=O)c1ccccc1 | -9 | -2 | -10 | 4 | 14 | x
COc1ccc(-c2cc(=O)oc3cc(OC(=O)C4CCCCC4)c(Cl)cc23)cc1 | 38 | -15 | 37 | 12 | 44* | 36*
CC(=O)Nc1ccc(/C=N/Nc2nc3ccccc3s2)cc1 | x | x | x | 18 | x | x
